In the supplement of paper PMC9694430:

What was measured:
Assay in all cases: thermal shift delta Tm vs DMSO control; higher = stronger stabilization (binding)
Conditions in all cases: 12.5 µM; protein concentration 2 µM
[1] = tested on: LOC_OS01G57100-cb003
In short: (§1)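 Heating from 25°C to 95°C at 0.05°C/s, fluorescence was recorded for 19.5 μl wells of 2 μM E. coli-expressed, purified rice kinase domain in 100 mM potassium phosphate pH 7.5, 150 mM NaCl, 10% glycerol and 5 × SYPRO Orange with compound in DMSO. Boltzmann fits gave melting temperatures for this differential scanning fluorimetry assay. The shift reported is the mean of three replicates against the DMSO-only protein.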

[2] = tested on: LOC_OS01G60330-cb001
In short: as §1

[3] = tested on: LOC_OS01G60700-cb002
In short: as §1

[4] = tested on: LOC_OS01G63280-cb003
In short: as §1

[5] = tested on: LOC_OS01G67340-cb003
In short: as §1

[6] = tested on: LOC_OS01G70970-cb002
In short: as §1

[7] = tested on: LOC_OS02G07810-cb001
In short: as §1

[8] = tested on: LOC_OS02G08530-cb003
In short: as §1

[9] = tested on: LOC_OS02G14120-cb001
In short: as §1

[10] = tested on: LOC_OS02G17970-cb001
In short: as §1

[11] = tested on: LOC_OS02G45750-cb003
In short: as §1

[12] = tested on: LOC_OS02G54510-cb004
In short: as §1

[13] = tested on: LOC_OS03G04050-cb001
In short: as §1

[14] = tested on: LOC_OS03G12390-cb001
In short: as §1

[15] = tested on: LOC_OS03G27990-cb004
In short: as §1

[16] = tested on: LOC_OS03G50450-cb001
In short: as §1

[17] = tested on: LOC_OS03G50810-cb003
In short: as §1

[18] = tested on: LOC_OS04G35114-cb001
In short: as §1

[19] = tested on: T1, LOC_OS04G38480-cb003
T1 sequence (whole entry): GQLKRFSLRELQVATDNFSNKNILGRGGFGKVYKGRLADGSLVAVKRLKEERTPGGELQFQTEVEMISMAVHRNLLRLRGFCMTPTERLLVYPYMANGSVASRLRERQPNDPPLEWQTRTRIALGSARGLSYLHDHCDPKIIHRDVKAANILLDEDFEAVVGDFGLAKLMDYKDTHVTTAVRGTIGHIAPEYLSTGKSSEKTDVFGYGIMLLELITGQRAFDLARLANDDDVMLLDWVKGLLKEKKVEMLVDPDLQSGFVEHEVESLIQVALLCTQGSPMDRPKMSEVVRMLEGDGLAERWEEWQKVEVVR
In short: as §1

[20] = tested on: T2, LOC_OS04G41100-cb001
T2 sequence (whole entry): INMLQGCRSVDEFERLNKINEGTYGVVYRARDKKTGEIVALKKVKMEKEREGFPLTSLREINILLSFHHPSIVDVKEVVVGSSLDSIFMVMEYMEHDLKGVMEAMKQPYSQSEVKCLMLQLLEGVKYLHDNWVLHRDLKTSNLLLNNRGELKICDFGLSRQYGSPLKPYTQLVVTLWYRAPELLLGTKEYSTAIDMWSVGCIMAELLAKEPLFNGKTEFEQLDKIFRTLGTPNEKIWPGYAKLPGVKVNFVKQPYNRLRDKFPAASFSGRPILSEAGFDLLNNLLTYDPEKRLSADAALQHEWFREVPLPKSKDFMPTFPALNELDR
In short: as §1
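Also: purified Escherichia coli-expressed rice kinase domain construct.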

SMILES: N#Cc1ccc2[nH]c(O)c(-c3ccc(CN4CCOCC4)cn3)c2c1
- thermal shift delta Tm [1]: -0.18 °C
- thermal shift delta Tm [2]: 0.88 °C
- thermal shift delta Tm [3]: 1.33 °C
- thermal shift delta Tm [4]: 0.3 °C
- thermal shift delta Tm [5]: -0.02 °C
- thermal shift delta Tm [6]: 0.56 °C
- thermal shift delta Tm [7]: 0.82 °C
- thermal shift delta Tm [8]: 1.04 °C
- thermal shift delta Tm [9]: -0.04 °C
- thermal shift delta Tm [10]: 0.51 °C
- thermal shift delta Tm [11]: 1.77 °C
- thermal shift delta Tm [12]: -0.01 °C
- thermal shift delta Tm [13]: 0.4 °C
- thermal shift delta Tm [14]: 2.43 °C
- thermal shift delta Tm [15]: 0.48 °C
- thermal shift delta Tm [16]: 0.53 °C
- thermal shift delta Tm [17]: 1.1 °C
- thermal shift delta Tm [18]: 1.83 °C
- thermal shift delta Tm [19]: -0.4 °C
- thermal shift delta Tm [20]: 2.66 °C

SMILES: Cn1cnc2c(F)c(Nc3ccc(Br)cc3F)c(C(=O)NOCCO)cc21
- thermal shift delta Tm [1]: 0.75 °C
- thermal shift delta Tm [2]: 0.73 °C
- thermal shift delta Tm [3]: 1.26 °C
- thermal shift delta Tm [4]: 0.46 °C
- thermal shift delta Tm [5]: 0.06 °C
- thermal shift delta Tm [6]: 0.46 °C
- thermal shift delta Tm [7]: 1.12 °C
- thermal shift delta Tm [8]: 0.93 °C
- thermal shift delta Tm [9]: -0.02 °C
- thermal shift delta Tm [10]: 1.34 °C
- thermal shift delta Tm [11]: 0.6 °C
- thermal shift delta Tm [12]: 0.05 °C
- thermal shift delta Tm [13]: 0.71 °C
- thermal shift delta Tm [14]: 0.19 °C
- thermal shift delta Tm [15]: 0.4 °C
- thermal shift delta Tm [16]: 0.43 °C
- thermal shift delta Tm [17]: 0.44 °C
- thermal shift delta Tm [18]: 0 °C
- thermal shift delta Tm [19]: 1.48 °C
- thermal shift delta Tm [20]: 0.46 °C

SMILES: CN(C)Cc1cccc(N/C(=C2\C(=O)Nc3cc(C(N)=O)ccc32)c2ccccc2)c1
- thermal shift delta Tm [1]: 0.28 °C
- thermal shift delta Tm [2]: 1.3 °C
- thermal shift delta Tm [3]: 0.57 °C
- thermal shift delta Tm [4]: 0.43 °C
- thermal shift delta Tm [5]: 0.19 °C
- thermal shift delta Tm [6]: 0.87 °C
- thermal shift delta Tm [7]: 0.75 °C
- thermal shift delta Tm [8]: 1.55 °C
- thermal shift delta Tm [9]: 1.2 °C
- thermal shift delta Tm [10]: 0.67 °C
- thermal shift delta Tm [11]: 1.35 °C
- thermal shift delta Tm [12]: 0.37 °C
- thermal shift delta Tm [13]: 0.38 °C
- thermal shift delta Tm [14]: 3.49 °C
- thermal shift delta Tm [15]: 3.05 °C
- thermal shift delta Tm [16]: 0.35 °C
- thermal shift delta Tm [17]: 1.47 °C
- thermal shift delta Tm [18]: 3.48 °C
- thermal shift delta Tm [19]: 0.38 °C
- thermal shift delta Tm [20]: 0.47 °C

SMILES: C[C@@H](NC(=O)c1ncnc(N)c1Cl)c1ncc(C(=O)Nc2cc(C(F)(F)F)c(Cl)cn2)s1
- thermal shift delta Tm [1]: 0.35 °C
- thermal shift delta Tm [2]: 1.01 °C
- thermal shift delta Tm [3]: 1.42 °C
- thermal shift delta Tm [4]: 1.75 °C
- thermal shift delta Tm [5]: 0.42 °C
- thermal shift delta Tm [6]: 0.8 °C
- thermal shift delta Tm [7]: 0.35 °C
- thermal shift delta Tm [8]: 0.67 °C
- thermal shift delta Tm [9]: 0.58 °C
- thermal shift delta Tm [10]: 0.7 °C
- thermal shift delta Tm [11]: 0.64 °C
- thermal shift delta Tm [12]: 6.43 °C
- thermal shift delta Tm [13]: 0.36 °C
- thermal shift delta Tm [14]: 0.49 °C
- thermal shift delta Tm [15]: 0.28 °C
- thermal shift delta Tm [16]: 0.42 °C
- thermal shift delta Tm [17]: -0.01 °C
- thermal shift delta Tm [18]: 0.39 °C
- thermal shift delta Tm [19]: 0.76 °C
- thermal shift delta Tm [20]: 0.71 °C

SMILES: CN1CC[C@H](c2c(O)cc(O)c3c(=O)cc(-c4ccccc4Cl)oc23)[C@H](O)C1 [Flavopiridol (Alvocidib)]
- thermal shift delta Tm [1]: 0.96 °C
- thermal shift delta Tm [2]: 0.94 °C
- thermal shift delta Tm [3]: 0.39 °C
- thermal shift delta Tm [4]: 0.37 °C
- thermal shift delta Tm [5]: -0.01 °C
- thermal shift delta Tm [6]: 1.4 °C
- thermal shift delta Tm [7]: 0.63 °C
- thermal shift delta Tm [8]: 1.53 °C
- thermal shift delta Tm [9]: 1.28 °C
- thermal shift delta Tm [10]: -0.3 °C
- thermal shift delta Tm [11]: 1.64 °C
- thermal shift delta Tm [12]: 0.69 °C
- thermal shift delta Tm [13]: 0.2 °C
- thermal shift delta Tm [14]: 1.66 °C
- thermal shift delta Tm [15]: 1.06 °C
- thermal shift delta Tm [16]: 0.4 °C
- thermal shift delta Tm [17]: 0.4 °C
- thermal shift delta Tm [18]: 2.64 °C
- thermal shift delta Tm [19]: 0.88 °C
- thermal shift delta Tm [20]: 0.66 °C

SMILES: O=C1NC(=O)/C(=C/c2ccc3c(c2)OC(F)(F)O3)S1
- thermal shift delta Tm [1]: 2.63 °C
- thermal shift delta Tm [2]: 0.63 °C
- thermal shift delta Tm [3]: 1.33 °C
- thermal shift delta Tm [4]: 0.41 °C
- thermal shift delta Tm [5]: 0.47 °C
- thermal shift delta Tm [6]: 0.52 °C
- thermal shift delta Tm [7]: 1.34 °C
- thermal shift delta Tm [8]: 0.96 °C
- thermal shift delta Tm [9]: -0.18 °C
- thermal shift delta Tm [10]: 0.93 °C
- thermal shift delta Tm [11]: 1.3 °C
- thermal shift delta Tm [12]: 0.48 °C
- thermal shift delta Tm [13]: 0.81 °C
- thermal shift delta Tm [14]: 0.94 °C
- thermal shift delta Tm [15]: 0.43 °C
- thermal shift delta Tm [16]: 0.55 °C
- thermal shift delta Tm [17]: 0.65 °C
- thermal shift delta Tm [18]: 0.97 °C
- thermal shift delta Tm [19]: 1.58 °C
- thermal shift delta Tm [20]: 0.5 °C

SMILES: Cn1cc(-c2ccc(F)c(C(F)(F)F)c2)nc1C1CCN(c2ncnc3[nH]ncc23)CC1
- thermal shift delta Tm [1]: 0.5 °C
- thermal shift delta Tm [2]: 1.11 °C
- thermal shift delta Tm [3]: 0.96 °C
- thermal shift delta Tm [4]: -0.11 °C
- thermal shift delta Tm [5]: 0.07 °C
- thermal shift delta Tm [6]: 0.57 °C
- thermal shift delta Tm [7]: 0.34 °C
- thermal shift delta Tm [8]: 0.53 °C
- thermal shift delta Tm [9]: 0.5 °C
- thermal shift delta Tm [10]: 0.85 °C
- thermal shift delta Tm [11]: 0.33 °C
- thermal shift delta Tm [12]: 0.45 °C
- thermal shift delta Tm [13]: 0.47 °C
- thermal shift delta Tm [14]: -0.18 °C
- thermal shift delta Tm [15]: 0.44 °C
- thermal shift delta Tm [16]: 0.81 °C
- thermal shift delta Tm [17]: 0.37 °C
- thermal shift delta Tm [18]: 0.97 °C
- thermal shift delta Tm [19]: 0.91 °C
- thermal shift delta Tm [20]: 0.15 °C
